Compound activity as filed in PubChem BioAssay.
PrPC surface inh – inhibitors of human cell surface prion protein PrPC, primary screen, cell-based, TR-FRET; Major prion protein (Homo sapiens), P04156; TR-FRET read-out; inhibition, % at 13.8 µM; 0.43% of 370,000 active; AID 720596, 2013; in the data active = inhibition above about 24%; also: 0% = median of the test wells and 100% = reference compound wells
PrP 5UTR inh – inhibition of PrP 5' UTR reporter expression | cell-based PrP 5' UTR mRNA reporter, plate reader | inhibition, % (concentration not given with the values) | 0.35% of 340,000 active | AID 488862, 2010; in the data active = inhibition above about 52%; also: 0 = median of the neutral control wells
PfHsp40 yeast – rescue of yeast from PfHsp40 toxicity, primary screen, S. cerevisiae, ATP luminescence; S. cerevisiae expressing PfHsp40, growth rescue; growth rescue, % at 12.5 µM; 0.68% of 340,000 active; in the data active = growth rescue above about 28%, passing the limit was not always enough; inconclusive = no clear call, values can overlap the other calls;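 also: yeast W303a lacking pdr1 and pdr3 grown in galactose medium; growth measured after three days at 30 °C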
BJeLR viability – MLPCN primary cell-based screen for lethality selective to Ras in HRASV12 cells. BJeLR (HRASV12) viability, CellTiter-Glo ATP luminescence, 48 h. inhibition, % (concentration not given with the values). 0.17% of 300,000 active; in the data active = inhibition above about 50%; inconclusive = no clear call, values can overlap the other calls
FBA Mtb inh – Mtb FBA enzyme inhibitors, primary screen, biochemical, fluorescence, strain H37Rv; Fructose-bisphosphate aldolase (Mycobacterium tuberculosis (strain ATCC 25618 / H37Rv)), …; purified M. tuberculosis FBA, fluorescence read-out; inhibition, % at 1 µM; 2.3% of 360,000 active; AID 588726, 2011;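 also: 0% = vehicle and 100% = reference inhibitor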
Target sequence (P9WQA3 whole entry, looked up): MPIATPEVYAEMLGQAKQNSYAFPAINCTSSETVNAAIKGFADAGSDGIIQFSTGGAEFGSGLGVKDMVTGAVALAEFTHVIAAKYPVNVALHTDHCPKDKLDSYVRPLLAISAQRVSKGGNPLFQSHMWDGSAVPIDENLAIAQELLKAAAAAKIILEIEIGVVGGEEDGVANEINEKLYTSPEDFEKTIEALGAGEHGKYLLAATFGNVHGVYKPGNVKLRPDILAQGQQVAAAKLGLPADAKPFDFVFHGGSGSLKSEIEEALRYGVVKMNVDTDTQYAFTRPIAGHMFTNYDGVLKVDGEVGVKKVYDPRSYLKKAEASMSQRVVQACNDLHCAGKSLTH
GDH-TPI counter-1 – GDH-TPI coupling enzyme inhibitors, primary screen, artefact control for M. tuberculosis FBA inhibitor project, biochemical, absorbance, full deck | GDH-TPI coupled enzyme counterscreen, NADH absorbance | inhibition, % at 4.8 µM | 1.2% of 360,000 active; in the data active = inhibition above about 30%;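 also: 0% = DMSO wells and 100% = wells lacking the enzyme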
Mtb FBA confirm – M. tuberculosis aldolase blockers, biochemical, fluorescence, strain H37Rv, confirmation; shares compounds with FBA Mtb inh; purified M. tuberculosis FBA, fluorescence read-out; inhibition, % at 1 µM; 78% of 5,600 active;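 also: 0% = vehicle wells and 100% = reference inhibitor wells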
GDH-TPI counter-2 – GDH-TPI coupling enzyme inhibitors, artefact control for M. tuberculosis FBA inhibitor project, biochemical, fluorescence, high throughput; 81% of 5,600 active; AID 652141, 2013; shares compounds with FBA Mtb inh; GDH-TPI coupled enzyme counterscreen; inhibition, % at 1 µM; in the data active = inhibition above about 10%
Active calls of the source: *; ? = inconclusive; nt = no result given; + = active, no number. Only some compounds are listed: those with a hit (about 4.5% of all), similar ones and a draw of the others. Rule as the data show it, unless noted: active = inhibition above about 27%; inactive = the rest.

SMILES	PrPC surface inh	PrP 5UTR inh	PfHsp40 yeast	BJeLR viability	FBA Mtb inh	GDH-TPI counter-1	Mtb FBA confirm	GDH-TPI counter-2
COP(=O)(OC)C(NC(=O)OCc1ccccc1)C(C)C (stereo not given)	1.1	nt	nt	nt	nt	nt	nt	nt
Cc1cc2cc(C#N)c(NCCNC(=S)NCCCN3CCOCC3)nc2cc1C	-6.0	-6.1	-0.4	-5.4	40.3*	10.5	+	+
O=C(CCN1C(=O)c2cccc3cccc(c23)C1=O)Nc1ccon1	-14.1	-16.7	-0.7	-3.2	25.9	18.9	nt	nt
O=C(O)CN(c1ccccn1)S(=O)(=O)c1ccccc1	0.4	-12.9	0.1	-0.7	36.5*	-0.4	93.7*	87.4*
Cc1ccc(-c2cn3c(n2)CCCC3)cc1	-4.7	-6.2	0.2	3.5	37.9*	-5.5	+	158.9*
Cc1ccc(S(=O)(=O)N(C)C)cc1NC(=O)CN1C(=O)NC(Cc2ccccc2)C1=O (stereo not given)	8.6	-9.4	1.0	-6.0	2.5	-0.3	nt	nt
O=C(COC(=O)c1ccccc1NC(=O)c1ccco1)Nc1ccc2c(c1)OCO2	3.6	-11.8	0.9	0.8	1.7	24.1	nt	nt
Cc1ccc(-c2cc(C(=O)N3CCN(c4ccccc4O)CC3)c3ccccc3n2)o1	-0.6	-53.7	136.7*	4.6	38.1*	7.3	106.4*	103.4*
COc1ccc2nccc(C(N)=O)c2c1	2.2	-25.3	-1.0	-9.0	48.9*	-7.2	42.5*	28.3*
CC(C)C(=O)N1CC[C@H]2[C@H](CCCN2Cc2cc(F)cc(F)c2)C1	0.1	nt	nt	nt	nt	nt	nt	nt
O=C(Cc1cccs1)Nc1cc(SCCO)cc([N+](=O)[O-])c1	-24.2	-17.0	0.4	0.9	0.5	4.0	nt	nt
OC[C@@H]1[C@@H](c2ccccc2)C(c2ccccc2)=NN1c1ccccc1	3.3	-9.3	3.9	nt	49.4*	3.1	119.7*	90.5*
CC(C)CN1C(=O)[C@@]2(CC(=O)N(C)C2c2ccccc2)c2cc(-n3cc(CCc4ccccc4)nn3)ccc21 (stereo not given in full)	-1.0	nt	nt	nt	nt	nt	nt	nt
CCCCN(C)CCNC(=O)c1cc2c(=O)[nH]c3ccccc3c2n1C	-11.3	-13.5	-0.6	6.1	14.5	5.0	nt	nt
O=C(CSc1nnc(SCc2ccccc2)s1)N/N=C/C=C/c1ccco1	-4.4	-18.7	0.3	0.3	-3.9	15.5	nt	nt
CCCCc1cc(=O)oc2c(C)c(OCC(=O)N3CCC(C(=O)O)(c4ccccc4)CC3)ccc12	0.9	-38.5	1.1	4.1	34.5*	16.7	182.1*	131.3*
CCn1c(C(C)NC(=O)c2ccc(Cl)cc2)n[nH]c1=S (stereo not given)	-2.9	-33.0	0.5	6.7	39.6*	-2.5	107.2*	85.9*
COc1cccc2c(=O)c3ccoc3n(C)c12	0.5	-14.3	-1.1	13.8	40.0*	21.6	74.9*	57.2*
O=c1c2ccccc2[nH]c2ccc(O)cc12	3.6	-28.4	0.3	-5.2	28.5*	-6.1	+	+
COc1ccc(/C=C/S(=O)(=O)NCCc2ccccc2)c(CNC(=O)OC(C)(C)C)c1	1.0	nt	nt	nt	nt	nt	nt	nt
COc1cccc(-c2c(-c3ccccc3OC)ncn2Cc2cccc(-c3ccccc3)c2)c1	2.0	nt	nt	nt	nt	nt	nt	nt
OCCNc1nc2ccccc2nc1NCCO	-6.2	-15.1	-0.6	-1.1	34.5*	15.9	+	173.0*
CC(c1ccccc1)n1cc(C(=O)N2CCCN(Cc3ccccc3)CC2)nn1 (stereo not given)	8.0	nt	nt	nt	nt	nt	nt	nt
c1cc(-c2ccsc2)n2cnnc2c1	-14.2	nt	nt	nt	7.3	7.1	nt	nt
COc1ccc(/C=N/NC(=O)c2cc3c(ccc4ccccc43)o2)cc1OC	-1.3	-15.8	-0.6	nt	6.7	25.8	nt	nt
SMILES	PrPC surface inh	PrP 5UTR inh	PfHsp40 yeast	BJeLR viability	FBA Mtb inh	GDH-TPI counter-1	Mtb FBA confirm	GDH-TPI counter-2
O=C(Cn1nnc(-c2ccccc2F)n1)Nc1ccc(Cl)cc1	1.5	nt	nt	nt	nt	nt	nt	nt
CN(C)CCNS(=O)(=O)c1ccc2c3c(cccc13)C(=O)N2	-28.8	-12.0	-0.3	-1.5	43.2*	17.1	-7.2	-4.2
Fc1cccc2sc(Nc3nc4cc5c(cc4s3)OCCO5)nc12	2.1	-83.7	-0.2	-17.3	39.3*	15.8	-4.9	-5.2
Cc1c(OC(C)C(=O)NCc2ccncc2)ccc2c3c(c(=O)oc12)CCC3 (stereo not given)	-0.1	-0.2	0.4	3.0	73.5*	11.8	83.1*	53.1*
O=C(Nc1ccc2cn[nH]c2c1)c1c(Cl)cccc1Cl	1.8	-1.1	-0.7	-7.2	0.0	0.8	nt	nt
O=S(=O)(N[C@H](CO)c1ccccc1)c1ccc(Br)cc1F	4.7	-5.1	0.5	nt	-1.7	-4.2	nt	nt
COC(=O)C1CN(CCO)CCS(=O)(=O)N1Cc1cn(Cc2cccc(Cl)c2)nn1 (stereo not given)	-3.5	nt	nt	nt	nt	nt	nt	nt
CC(OC(=O)c1cc(S(=O)(=O)N2CCOCC2)ccc1F)C(=O)NC1CCCCC1C (stereo not given)	1.6	-2.0	0.9	7.2	30.1*	5.8	35.1*	26.8*
COc1ccc(Cn2cc(CN3CC=CS3(=O)=O)nn2)cc1	-6.8	nt	nt	nt	nt	nt	nt	nt
O=C(COc1ccccc1)NCC(=O)N/N=C/c1cccs1	2.5	-10.2	-1.8	1.4	-2.9	13.9	nt	nt
C/C(=N\Nc1cccc([N+](=O)[O-])c1)c1cc2ccccc2o1	-8.9	-76.8	1.7	-19.6	0.0	1.9	nt	nt
N=c1c(C(=O)NC2CCCCC2)cc2c(=O)n3ccccc3nc2n1Cc1ccccc1	-15.7	-2.1	0.0	-8.1	55.5*	-0.4	167.1*	133.8*
Cc1ccc2cccc(OCC(=O)N3CC(C)CC(C)C3)c2n1 (stereo not given)	3.4	-6.4	-1.9	-2.3	7.6	6.1	nt	nt
CSc1ccc(/C=C(\C(=O)O)c2ccc(S(=O)(=O)N3CCCCC3)s2)cc1	9.1	-9.7	4.0	-5.8	37.4*	29.1	1.2	-5.1
COCCCNC(=S)NCCCNc1nc2cc3c(cc2cc1C#N)OCO3	2.8	14.1	0.5	-8.8	72.3*	11.6	15.4	5.8
